# Only some compounds are listed: those with a hit (about 10% of all), similar ones and a draw of the others.
# SW480 rereplic: inducers of DNA re-replication in SW480 colon cancer cells; SW480 DNA re-replication, Hoechst DNA content imaging, 48 h; Potency, µM (top dose mostly 46.1 µM), hits mostly activators; 340,000 compounds, 1.8% hits; note: nearly all actives have a fitted effect of over 55% in size
#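 Quantitative HTS format with DMSO vehicle controls; 48 hr drug incubation at 37 C, then 40 min Hoechst staining and scanning imager measurement at 405 nm excitation.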
# MCF10A rerep: induces DNA re-replication in MCF 10a normal breast cells; MCF 10A DNA re-replication, Hoechst nuclear intensity, 48 h; Potency, µM (highest dose often 46.1 µM), most hits filed as activators; 350,000 compounds, 2.9% hits; AID 624296; note: nearly all actives have a fitted effect of over 50% in size
# Gal4-VP16 FLuc: counter-screen for ROR gamma inhibitors: Gal4-VP16 reporter | 310,000 compounds, 3.5% hits | Potency, µM (series often up to 53.6 µM), hits mostly inhibitors | Drosophila S2 Gal4-VP16 UAS-luciferase, luminescence, 20 h;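 note: Gal4-VP16 expression switched on by copper sulfate through the metallothionein promoter; nearly all actives have a fitted effect of over 50% in size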
# KB-V1 cytotox: kills drug-selected multidrug resistant KB-V1 cells. KB-V1 MDR cells viability, CellTiter-Glo, 72 h. Potency, µM (series often up to 46.1 µM), hits mostly cytotoxic. 400,000 compounds, 3.4% hits. AID 1347076; note: nearly all actives have a fitted effect of over 60% in size
#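 qHTS viability screen in drug-selected KB-V1 MDR cells: 72 h compound treatment at 37 degrees C, ATP luminescence end point.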
# KB-3-1 tox: kills parental KB-3-1 adenocarcinoma cells; KB-3-1 viability, CellTiter-Glo ATP luminescence, 72 h; AID 1347075; Potency, µM (titrated, usually from 46.1 µM), usual class: cytotoxic; 400,000 compounds, 1.4% hits; note: nearly all actives have a fitted effect of over 60% in size
#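 Cytotoxicity in the drug-sensitive parental line KB-3-1 was scored as loss of CellTiter-Glo luminescence following 72 h incubation with compound. Values come from curve fitting of normalized concentration-response data.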
# RORg inh: inhibitors of mouse ROR gamma transcriptional activity. P51450. Drosophila S2 Gal4-RORgamma UAS-luciferase reporter, 20 h. Potency, µM (doses to about 53.6 µM), actives largely listed as inhibitors. 310,000 compounds, 5.4% hits. AID 2551; note: nearly all actives have a fitted effect of over 60% in size
# Target sequence (P51450 whole entry, looked up, the tested form may be a part): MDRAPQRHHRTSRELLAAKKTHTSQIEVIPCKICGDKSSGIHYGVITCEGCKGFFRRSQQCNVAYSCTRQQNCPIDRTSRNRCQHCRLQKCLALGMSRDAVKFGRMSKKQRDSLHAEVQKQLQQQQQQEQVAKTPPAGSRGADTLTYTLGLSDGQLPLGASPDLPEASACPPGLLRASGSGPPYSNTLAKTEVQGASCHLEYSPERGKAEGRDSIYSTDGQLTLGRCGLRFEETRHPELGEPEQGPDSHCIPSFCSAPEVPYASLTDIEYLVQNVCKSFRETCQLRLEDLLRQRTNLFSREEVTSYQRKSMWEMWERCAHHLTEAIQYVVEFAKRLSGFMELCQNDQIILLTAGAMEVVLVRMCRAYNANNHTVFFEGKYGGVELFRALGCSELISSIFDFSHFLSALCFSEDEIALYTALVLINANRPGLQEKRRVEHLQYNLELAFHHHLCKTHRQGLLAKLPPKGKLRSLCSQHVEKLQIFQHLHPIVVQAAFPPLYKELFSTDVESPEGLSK
#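 Read-out: Photinus luciferase luminescence; inhibitors lower reporter signal. Insect Schneider cells with Gal4-ROR gamma fusion under metallothionein promoter, UAS reporter; 700 uM final copper sulfate induction, 20 hr, ambient temperature.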
# Numbers stand for hits; n = inactive; u = inconclusive; x = not tested or not shown; [ ] = remark or other dose. Calls come from the whole dose curve; as a rule, active = well fitted curve in the direction sought with a large enough effect; inconclusive = small, poorly fitted or top-dose-only effect, or another doubt; inactive = no such curve, though single readings can be large; an effect the other way counts as inactive or inconclusive.
SMILES,SW480 rereplic,MCF10A rerep,Gal4-VP16 FLuc,KB-V1 cytotox,KB-3-1 tox,RORg inh
OCCCNc1ncnc2c1ncn2[C@H]1CN(Cc2ccc3c(c2)OCO3)C[C@@H](CO)O1,x,x,x,n,n,x
COc1ccccc1N(CC(O)COc1c(C)cc(C)cc1C)S(=O)(=O)c1ccccc1 (centres undefined),u,u,n,8.2µM,u,n
Cc1ccc(OCC(=O)Nc2ccc(S(=O)(=O)Nc3onc(C)c3C)cc2)cc1,n,n,n,n,n,n
CCC1CCCCN1S(=O)(=O)c1cc2c(cc1C)NC(=O)CO2 (centres undefined),x,x,x,n,n,x
COc1ccc(C2=NS(=O)(=O)N(C)C(C(=O)Nc3ccc(C(C)=O)cc3)=C2)cc1OC,n,n,15.8µM,n,n,n
CCN(CC)S(=O)(=O)c1cccc(C(=O)Nc2ccccc2C(=O)Nc2ccc(OC)cc2)c1,x,x,x,u,n,x
CCOC(=O)/C(=N\Nc1ccccc1)S(=O)(=O)c1ccccc1,n,n,u,n,n,u
Cc1ccc2nc(-c3ccc(Cl)c(NC(=O)COc4ccc([N+](=O)[O-])cc4)c3)oc2c1,x,x,x,n,n,x
COc1ccccc1Nc1nn2c(=O)c3ccc(C(=O)NC4CCCCC4)cc3nc2s1,x,x,x,n,n,x
COc1ccc(C(=O)COc2ccccc2C(N)=O)cc1,n,n,n,n,n,n
COc1ccccc1N(CC(=O)N/N=C/c1c(O)ccc2ccccc12)S(C)(=O)=O,u,u,u,n,u,12.6µM
O=C(Nc1ccc2c(c1)OCCO2)C(CCc1ccccc1)N1CCC(Cc2ccccc2)CC1 (centres undefined),x,x,x,23µM,n,x
O=C(c1[nH]c(C(F)(F)F)nc1-c1ccccc1)N1CCC(Cc2ccccc2)CC1,x,x,x,n,n,x
O=C(Nc1ccccc1Cl)c1cc(C2CCCCN2C(=O)c2cccs2)on1 (centres undefined),x,x,x,n,n,x
O=c1c2ccccc2oc2ccccc12,x,x,n,x,x,n
CCn1c(=O)c2cc(S(=O)(=O)NCCOc3ccccc3)ccc2n(CC)c1=O,n,n,n,n,n,n
Cc1cc(C(=O)OCC(=O)NC2CCCCC2C)c2ccccc2n1 (centres undefined),n,n,x,n,n,x
COc1ccc(OC)c(NC(=O)CSc2nnc(Cc3cccn3C)n2CCc2ccccc2)c1,n,n,u,7.3µM,n,u
COC(=O)c1ccc2c(=O)n(CCCCCC(=O)NCc3ccc(OC)cc3)c(=O)[nH]c2c1,x,x,x,n,n,x
O=C(Nc1ccc(Cl)cc1F)c1cnc2sc(N3CCOCC3)nn2c1=O,x,x,x,n,n,x
COc1ccccc1-c1cc(C(F)(F)F)nc(S(=O)(=O)CCCC(=O)NCc2ccc(F)cc2)n1,u,4.11µM,u,n,u,8.91µM
Cc1ccc2c(=O)cc(C(=O)Nc3c(C(=O)Nc4cccc(Cl)c4)oc4ccccc34)oc2c1,x,x,x,u,n,x
CC(C)CC(=O)Nc1ccc2nc(SCC(=O)N3CCc4ccccc43)sc2c1,x,x,x,n,n,x
CC(C)c1ccc(NC(=O)CCCc2nc(-c3ccc(Cl)cc3)no2)cc1,x,x,x,n,n,x
Cc1ccc(Nc2cc(C(=O)NC3CCCC3)c3ccccc3n2)cc1C,x,x,x,n,n,x
SMILES,SW480 rereplic,MCF10A rerep,Gal4-VP16 FLuc,KB-V1 cytotox,KB-3-1 tox,RORg inh
CCC1CCCCN1C(=O)CCS(=O)(=O)c1cc2c(cc1C)NC(=O)CO2 (centres undefined),x,x,x,n,n,x
O=C(N/N=C/c1cnc(N2CCCCC2)s1)c1ccc(Cl)cc1,n,n,u,u,n,2.2µM
Cc1nn(C)c(C(=O)Nc2ccn(Cc3ccccc3F)n2)c1[N+](=O)[O-],n,n,n,26µM,n,u
CC(C)(C)c1csc(NNC(=O)c2ccc(Cl)cc2)n1,u,u,7.08µM,n,n,0.447µM
CC(C)N1C/C(=C/c2cccnc2)C(=O)/C(=C/c2cccnc2)C1,u,1.2µM,u,15µM,u,u
COc1ccccc1N1CCN(S(=O)(=O)c2ccc(F)cc2)CC1,n,n,n,13µM,n,n
COc1ccccc1S(=O)(=O)N(C)C[C@H]1Oc2cc(C#CCC3CCCC3)ccc2S(=O)(=O)N([C@H](C)CO)C[C@H]1C,x,x,x,n,n,x
Cc1ccc(-n2c(-c3ccccc3)c[n+]3c2CCc2ccccc2-3)c(C)c1,n,n,7.1µM,n,4.6µM,u
Cc1c(Cl)cccc1NS(=O)(=O)c1cc2c(cc1F)NC(=O)CC2,x,x,x,n,n,x
Cc1csc(SCCn2c(N3CCN(c4ccccc4)CC3)nc3c2c(=O)[nH]c(=O)n3C)n1,n,u,n,21µM,n,n
C=CCOC(=O)C(C(C)=O)C(NC(=O)OC)c1ccco1 (centres undefined),x,x,n[10 µM],x,x,n[10 µM]
O=C(c1cc2sccc2n1Cc1ccccc1)N1CCN(c2nc3ccccc3s2)CC1,n,n,10µM,n,n,n
CC(C)(C)NC(=S)NCCc1ccccc1,n,n,7.1µM,n,n,6.3µM
CCN1c2cc(C)ccc2-n2cccc2C12CCN(C(=O)Nc1cc(OC)c(OC)c(OC)c1)CC2,x,x,x,n,u,x
C/C(=N\NC(=O)c1nnn(-c2nonc2N)c1CN1CCc2ccccc21)c1ccccc1O,u,u,4.47µM,n,u,2.24µM
S=Cc1nc2ccccc2[nH]1,x,x,x,n,u,x
CCCCCCCCCCCCCC(=O)Nc1ccc(/C=C/c2ccnc3ccccc23)cc1,x,x,x,n,u,x
CCc1ccc(/C=N/n2c(C3CCCCC3)n[nH]c2=S)cc1,n,u,8.91µM,n,n,3.55µM
COc1ccc(N(CC(=O)NCCSc2ccccn2)S(C)(=O)=O)cc1,n,n,n,u,n,n
O=[N+]([O-])c1cc(CN2CCCC2)c2cccnc2c1O,n,n,u,5.8µM,u,u
Nn1c(=S)[nH]c2sc3c(c2c1=O)CCCC3,n,n,x,n,u,x
FC(F)(F)c1ccc(-c2nc(=S)[nH][nH]2)cc1,n,n,n,u,n,2.5µM
COc1ccc(-n2ncc3c(N(C)C4CCCCC4)ncnc32)cc1,n,n,8.91µM,n,u,0.251µM
CCc1cn(C2CC(O)C(CO)O2)c(=O)[nH]c1=O (centres undefined),n,n,x,n,4.6µM,x
COc1cccc(C(=O)/C=C/Nc2cccc(O)c2)c1,n,u,1.3µM,u,n,7.9µM
SMILES,SW480 rereplic,MCF10A rerep,Gal4-VP16 FLuc,KB-V1 cytotox,KB-3-1 tox,RORg inh
COc1ccc(-c2nnc(SCC(=O)N(C)Cc3ccccc3)o2)cc1OC,x,x,x,n,n,x
O=C(Nc1ccc2c(c1)Cc1ccccc1-2)c1ccncc1,n,u,n,n,n,n
N=c1c(C(=O)NC2CCCC2)cc2c(=O)n3ccccc3nc2n1CCN1CCOCC1,2.8µM,u,n,n,n,n
CSCCC(NC(=O)c1cc(S(=O)(=O)N2CCOCC2)ccc1C)c1nc2ccccc2[nH]1 (centres undefined),n,u,x,n,n,x
Fc1ccc2nncc(SCc3ccccc3Cl)c2c1,n,18.4µM,x,n,n,x
O=C1NC[C@H](CC2CCCCC2)N(CCC23CC4CC(CC(C4)C2)C3)C1=O,x,x,x,n,n,x
Cc1cccc(C)c1NC(=S)Nc1ccc(Cl)c(Cl)c1,n,n,u,n,u,6.3µM
O=C(Nc1cc(Sc2ccccn2)cc([N+](=O)[O-])c1)c1ccc(Cl)cc1,n,u,n,u,21µM,n

# Compound activity: PubChem, National Center for Advancing Translational Sciences (NCATS)
